Screens from PubChem BioAssay.
AMA1 RON2 block: qHTS for Inhibitors of AMA1-RON; Towards Development of Antimalarial Drug Lead: Primary Screen; Plasmodium falciparum AMA1 (3D7) - RON2 peptide interaction; AlphaScreen AMA1-biotinylated RON2 peptide binding; Potency, µM (highest dose often 58.2 µM), usual class: inhibitors; 360,000 compounds, 0.2% hits; also: nearly all actives have a fitted effect of over 45% in size
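AMA1 (3D7) with his tag at 25 nM final met compounds first, then biotinylated RON2 peptide at 25 nM; detection used donor plus acceptor beads, 10 µg/mL apiece, read by AlphaScreen after 30 min at room temperature.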
Pf growth 48h: Primary qHTS for delayed death inhibitors of the malarial parasite plastid, 48 hour incubation. P. falciparum luciferase growth in erythrocytes, 48 h. AID 504832, 2011. Potency, µM (titrated, usually from 28.7 µM), usual class: inhibitors. 310,000 compounds, 5.9% hits
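In quantitative HTS format, infected erythrocytes bearing luciferase-reporter parasites were treated for a single generation at 37 C. Luminescence after adding detection reagent served as the growth measure.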
HCV inh: qHTS Assay for Inhibitors of Hepatitis C Virus (HCV); Huh7.5.1 HCVcc-Cre infection, luciferase reporter, 44 h; Potency, µM (series often up to 41.8 µM), usual class: inhibitors; 340,000 compounds, 3.4% hits; AID 651820, 2012
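Infectious HCVcc-Cre (~0.5 moi) was added to cells just after compound, with cells seeded 4 h earlier at 1,000 per well. Luciferase activity after 44 h culture reported infection; substrate was incubated 15 min at room temperature before reading.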
CHX counter: Cycloheximide Counterscreen for Small Molecule Inhibitors of Shiga Toxin; cell reporter, cycloheximide protein synthesis inhibition counterscreen; max response, %; 300,000 compounds, 12% hits; in the data active = max response mostly above about 13%, no sharp cut-off; inactive = mostly below about 14%; also: read at 38.3 µM for the half of the compounds with a filed dose
Pf growth 96h: Primary qHTS for delayed death inhibitors of the malarial parasite plastid, 96 hour incubation | P. falciparum luciferase reporter growth, 96 h | Potency, µM (top dose mostly 28.7 µM), most hits filed as inhibitors | 320,000 compounds, 6.9% hits
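Compounds incubated with erythrocytes infected by luciferase-expressing P. falciparum (2% hematocrit, 0.05% parasitemia final) for 96 hours, 37 C in 5% CO2. Growth inhibition scored as decreased luciferase luminescence.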
Shiga inhibitor: A qHTS for Small Molecule Inhibitors of Shiga Toxin; Vero cells, Shiga toxin protein synthesis inhibition reporter; 290,000 compounds, 9.2% hits; inhibition, % at 38.7 µM; in the data active = inhibition mostly above about 28%, no sharp cut-off; inactive = mostly below about 43%
Numbers stand for hits; 0 = inactive; ? = inconclusive; - = not tested or not shown; [ ] = another dose, or the depositor's remark. Compounds with a hit are over-represented: about 21% of the library has one in this group of screens. Unless noted, calls follow the shape of the dose curve; as a rule, active = well fitted curve in the direction sought with a large enough effect; inconclusive = small, poorly fitted or top-dose-only effect, or another doubt; inactive = no such curve, though single readings can be large; an effect the other way counts as inactive or inconclusive.

SMILES | AMA1 RON2 block | Pf growth 48h | HCV inh | CHX counter | Pf growth 96h | Shiga inhibitor
CC1(C(=O)O)CCN1C(=O)c1cccnc1Oc1ccccc1 (centres undefined) | 0 | - | - | - | - | -
O=C(CC1(c2ccc(Cl)cc2)C2CC3CC(C2)CC1C3)NCCO (centres undefined) | 0 | 0 | 0 | 0 | 0 | 0
COc1ccc(NC(=O)/C=C/c2ccccc2)cn1 | 0 | 0 | 0 | 34.7 | 0 | 86.1
CCCc1cc(C(=O)Nc2ccc(CC)cc2)no1 | 0 | 0 | 0 | 54.3 | ? | 72.6
Cc1cc(C(=O)COc2cc(F)ccc2[N+](=O)[O-])c(C)n1CC1CCCO1 (centres undefined) | 0 | - | 0 | - | - | -
CC(=O)c1sc(N/N=C2\CC3CCC2(C)C3(C)C)nc1C (centres undefined) | 0 | 0 | 0 | 0 | 0 | 0
Cc1ccc(C2CC(=O)c3cnc(N4CCN(c5ccccc5)CC4)nc3C2)cc1 (centres undefined) | 0 | 0 | 0 | 0 | - | 0
COc1ccc(-n2nc3c(c2NC(=O)C(C)Oc2ccccc2)CS(=O)C3)cc1 (centres undefined) | 0 | 0 | - | 0 | 0 | 0
COC(=O)[C@@H]1CC[C@H](C)[C@@H](c2ccc(C)cc2)N1C(=O)c1ccc(/C=N/OC[C@@H](O)COCc2ccco2)cc1 | - | 6.57µM | ? | 0 | 6.57µM | 0
Cc1c(Cl)ccc2c1NC(=O)[C@]21[C@@H]2C(=O)N(Cc3ccccc3)C(=O)[C@@H]2[C@@H]2CCCN21 | 0 | ? | 0 | 0 | - | 0
O=C(CCSc1ccc(Cl)cc1)NC1CCCC1 | 0 | 0 | 0 | 0 | 5.9µM | 0
CCOc1ccc(NC(=O)Nc2cc(C(=O)O)ccc2N2CC3CC(C2)c2cccc(=O)n2C3)cc1 (centres undefined) | 0 | 0 | 0 | 0 | ? | 0
Cc1ccc(S(=O)(=O)NCC2CCC(C(=O)NCc3cccnc3)CC2)cc1 (centres undefined) | 0 | ? | 0 | 0 | 0 | 0
COC(=O)C1=C(c2cccc(OCc3ccccc3)c2)C[C@@H]2CC[C@H]1N2C(=O)NCc1ccccc1OC | 0 | 7.4µM | ? | - | ? | -
CN(C)S(=O)(=O)c1cccc(NC(=O)c2ccccc2OCc2ccc(F)cc2)c1 | 0 | 12µM | 6.3µM | 0 | ? | 0
COc1ccc(CNC(=O)C(=O)NCCC2CCCCN2S(=O)(=O)c2ccccc2)cc1 (centres undefined) | 0 | 12µM | ? | - | ? | -
O=C(Cc1ccccc1)Nc1ccc2[nH]ncc2c1 | 0 | ? | 0 | 21 | ? | 0
Cc1cccc(Nc2nnc(SCc3cn4ccsc4n3)s2)c1 | 0 | 9.28µM | ? | 20.4 | 5.86µM | 0
O=C(c1ccc(F)cc1)N1CCN=C1c1ccccc1 | 0 | 0 | 0 | 0 | ? | 0
O=C(C1CCCN(S(=O)(=O)c2ccc(Br)cc2)C1)N1CCN(Cc2ccccc2)CC1 (centres undefined) | 0 | 6.57µM | 11.2µM | 0 | 0 | 0
N/C(=N\OC(=O)CCCc1ccccc1)c1ccc([N+](=O)[O-])cc1 | 0 | 0 | 0 | 0 | 0 | 0
COc1ccccc1-c1cnc(C(O)c2ccc(SC)cc2)[nH]1 (centres undefined) | 0 | - | - | - | - | -
O=C(CN1CCN(S(=O)(=O)c2ccc(Cl)cc2)CC1)Nc1ccc(F)cc1F | 0 | 0 | 0 | 17 | 0 | 0
C=CCNC(=S)N1CCC(C(=O)c2ccc(Cl)cc2)CC1 | 0 | 0 | ? | 0 | 9.3µM | 0
CC(C)Oc1ccccc1NC(=O)CSc1nc2ccccc2c(=O)n1C | 0 | 0 | ? | 0 | 0 | 0
SMILES | AMA1 RON2 block | Pf growth 48h | HCV inh | CHX counter | Pf growth 96h | Shiga inhibitor
N/C(=N\OC(=O)Cc1ccccc1)c1ccccn1 | 0 | 0 | 0 | 28 | 0 | 0
N=C1C(c2ccccc2)=C(O)CN1c1cccc(S(=O)(=O)NCc2ccco2)c1 | 0 | 0 | 0 | 0 | 0 | 0
COCC1CCN(C(=O)c2cc(COc3ccc(OC)c4ccccc34)on2)C1 (centres undefined) | 0 | - | 0 | - | - | -
O=C(NCCNC(=O)c1cc(OCC(F)(F)F)ccc1OCC(F)(F)F)Nc1cccc(C(F)(F)F)c1 | 0 | 0 | ? | 0 | 0 | 0
COc1ccccc1CNCC(O)(c1ccc(Cl)cc1)c1ccc(Cl)cc1 | 0 | 1.65µM | ? | 0 | 1.65µM | 0
CC(=O)N1CCCN(Cc2cn(-c3ccc(C)cc3)nc2-c2cccc(C)c2)CC1 | 0 | 9.3µM | 0 | 0 | ? | 0
CN1c2ccccc2C(=O)N2CCc3c([nH]c4ccccc34)C21 (centres undefined) | - | - | - | 0 | - | 0
COc1ccc(NC(=O)CSCc2ccccc2C)cc1 | 0 | 0 | ? | 54.4 | 0 | 64.9
C[C@@H]1CCC2[C@@H](C)[C@@H](O)O[C@@H]3O[C@@]4(C)CC[C@@H]1[C@@]23OO4 (some centres undefined) | - | 0.0005µM | - | - | 0.0004µM | -
O=C1C2C(C(=O)N1CCN1CCN(Cc3ccc([N+](=O)[O-])cc3)CC1)[C@H]1C=C[C@@H]2C1 (some centres undefined) | 0 | 0 | ? | 0 | 0 | 0
CCc1ccc(-c2cc3c(=O)n(CC(=O)NCCCN4CCN(C)CC4)ncn3n2)cc1 | 0 | ? | ? | 24 | 0 | 36
CCOc1ccc(NS(=O)(=O)c2ccc(C(=O)NCC(c3ccco3)N3CCCCC3)cc2)cc1 (centres undefined) | 0 | - | - | - | - | -
Cc1ccc(C)c(C(O)c2ncc(-c3ccc(F)cc3)[nH]2)c1 (centres undefined) | 0 | - | - | - | - | -
CCOC(=O)N1CCC(NC(=O)c2cc3c(-c4ccc(OC)c(OC)c4)nn(C)c3s2)CC1 | 0 | ? | ? | 0 | 9.3µM | 0
CCOC(=O)[C@]12CCC=C1N(CCC1=CCCCC1)C(=O)[C@H](CC(=O)NCc1cccs1)C2 | 0 | - | - | - | - | -
CCCCN(C)C(=O)c1ccc(Nc2nc(C(N)Cc3ccc(C(F)(F)F)cc3)cs2)nc1 (centres undefined) | 0 | - | - | - | - | -
O=c1c2ccccc2nc(-c2ccco2)n1-c1ccncc1 | 0 | 0 | 0 | 0 | ? | 0
COc1ccc(Cl)c2c1[nH]c1nc(SCc3ccccn3)nnc12 | 0 | 0 | ? | 40.8 | 0 | 89.3
CN(CC(=O)NC(=O)NC1CCCCC1)CC(=O)Nc1ccc(OC(F)(F)F)cc1 | 0 | 5.2µM | 0 | - | ? | -
O=C(N[C@@H](Cc1c[nH]c2ccccc12)C(=O)O)c1ccccc1Cl | 0 | 0 | 0 | 0 | 0 | 0
COc1ccc(N(C(C)=O)S(=O)(=O)c2cc(OC)ccc2OC)cc1 | 0 | 0 | 0 | 0 | 8.3µM | 0
COC(=O)CC(NC(=O)CN1CCN(c2ccc(F)cc2)CC1)c1cccc(F)c1 (centres undefined) | 0 | 0 | 0 | 0 | 0 | 0
C/C=C/C(=O)[C@@H](C)[C@@H](/C=C/C[Si](C)(C)C)C(C)C | - | - | - | 0 | - | 0
CCN(CC(=O)Nc1cccc(OC)c1)C(=O)c1ccncc1 | 0 | 0 | ? | 0 | 0 | 0
Cc1ccc(NC(=O)CSc2ncccn2)c([N+](=O)[O-])c1 | 0 | 0 | ? | 27.8 | 0 | 82.0
O=C(CCc1c[nH]c2ccccc12)N/N=C/c1ccc2c(c1)OCO2 | 0 | 0 | 12.6µM | 0 | 0 | 0
